Screens as filed in PubChem.
TDP1 inh = qHTS Assay for Inhibitors of Tyrosyl-DNA Phosphodiesterase (TDP1); Tyrosyl-DNA phosphodiesterase 1 (Homo sapiens), Q9NUW8; recombinant TDP1, AlphaScreen DNA substrate cleavage; Potency, µM (series often up to 130 µM), for inactives: at the highest dose activity change, negative = inhibition, actives largely listed as inhibitors; 350,000 tested, 0.28% active; AID 485290, 2010; note: potency is the fitted concentration of half-maximal effect; % is set by controls: 0 for no effect and ±100 for the full control effect; nearly all actives have a fitted effect of over 40% in size
Target sequence (Q9NUW8 whole entry, looked up): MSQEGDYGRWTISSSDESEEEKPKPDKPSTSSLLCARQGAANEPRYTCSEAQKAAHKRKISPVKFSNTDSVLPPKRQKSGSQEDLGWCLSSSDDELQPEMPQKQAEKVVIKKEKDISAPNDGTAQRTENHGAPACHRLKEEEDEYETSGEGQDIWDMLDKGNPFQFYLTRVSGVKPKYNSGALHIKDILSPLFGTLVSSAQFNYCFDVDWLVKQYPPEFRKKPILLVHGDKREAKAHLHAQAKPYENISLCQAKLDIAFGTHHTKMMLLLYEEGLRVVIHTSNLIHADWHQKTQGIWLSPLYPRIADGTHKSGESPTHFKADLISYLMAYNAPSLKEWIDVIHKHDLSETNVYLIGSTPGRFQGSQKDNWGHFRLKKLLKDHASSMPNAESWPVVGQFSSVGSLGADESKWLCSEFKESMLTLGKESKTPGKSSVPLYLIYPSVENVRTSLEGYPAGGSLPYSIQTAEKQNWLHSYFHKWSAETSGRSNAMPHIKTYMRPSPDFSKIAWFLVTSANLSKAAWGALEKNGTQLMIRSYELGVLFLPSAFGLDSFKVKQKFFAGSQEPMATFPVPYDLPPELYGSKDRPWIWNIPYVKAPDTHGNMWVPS
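AlphaScreen read-out: signal falls as enzyme removes the 3' tyrosine-FITC from a 5'-biotinylated DNA oligo (15 nM, 5 min, RT). Enzyme was E. coli-made recombinant Tdp1 at 1 nM, exposed to compound for 15 min beforehand; beads 10 ug/ml, 10 min.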
HepG2 viability = qHTS for Inhibitors of TGF-b: Cytotox Counterscreen; HepG2 CAGA-GFP viability, ATP luminescence, 18 h; Potency, µM (doses to about 46.1 µM), inactives show at the top dose activity change, negative = cytotoxicity, usual class: cytotoxic; 410,000 tested, 0.76% active; AID 588856, 2011; note: potency is the fitted concentration of half-maximal effect
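HepG2 CAGA-GFP cells (1000/well, DMEM with 1% FBS) received compound, then TGF-beta at 500 pg/mL final, and were incubated 18 hours at 37 degrees C. Viability was read by CellTiter-Glo luminescence. Media-only wells were set as complete cell-killing and DMSO as no toxicity.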
TGFb inhibitor = qHTS for Inhibitors of TGF-b; Potency, µM (top dose mostly 46.1 µM), inactives show at the highest dose activity, negative = inhibition, usual class: inhibitors; HepG2 CAGA-GFP TGF-b/SMAD3 reporter, GFP fluorescence, 18 h; TGF-beta stimulated, 500 pg/mL final; 410,000 tested, 1.2% active; note: potency is the fitted concentration of half-maximal effect; % is set by controls: 0 for no effect and ±100 for the full control effect; nearly all actives have a fitted effect of over 65% in size
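Per well, imaged GFP fluorescence of HEPG2 CAGA-GFP cells gives the signal; cells get compound, then TGF-beta (500 pg/mL final), 18 h at 37 degrees C; %Activity versus -TGF-beta and +DMSO controls.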
TDP1 cell CPT = qHTS for Inhibitors of human tyrosyl-DNA phosphodiesterase 1 (TDP1): qHTS in cells in presence of CPT | chicken DT40 Tdp1-/-;hTDP1 cells + 20 nM CPT, ATP luminescence, 48 h | Potency, µM (titrated, usually from 46.2 µM), for inactives: at the top dose activity change, negative = growth inhibition, hits mostly inhibitors | 420,000 tested, 12% active | AID 686979, 2013; note: potency is the fitted concentration of half-maximal effect; % is set by controls: 0 for no effect and ±100 for the full control effect; nearly all actives have a fitted effect of over 55% in size
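Chicken DT40 Tdp1-/- cells stably complemented with human TDP1 were seeded at 400 cells/well in medium containing 20 nM camptothecin, exposed to pin-transferred compounds, and grown at 37 °C for at least 48 hr. Viability was read as ATP luminescence.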
IL1B secr inh = qHTS for Inhibitors of Inflammasome Signaling: IL-1-beta AlphaLISA Primary Screen. THP-1 LPS/ATP IL-1B secretion, AlphaLISA, 16 h; hits give low values. activity change, % at 57.5 µM. 360,000 tested, 4.7% active. AID 743279, 2014; in the data active = activity change below about -50%; inconclusive = mostly about -30% to -49%; note: % is set by controls: 0 for no effect and ±100 for the full control effect
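THP-1 cells pretreated 1 hr with compounds (up to 57.5 uM final), then stimulated with LPS (250 ng/mL final) plus ATP (1.25 mM final); secreted IL-1B measured by AlphaLISA after 16 hr, decreased signal indicating inhibition.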
TDP1 cell noCPT = qHTS for Inhibitors of human tyrosyl-DNA phosphodiesterase 1 (TDP1): qHTS in cells in absence of CPT; DT40 Tdp1-/- hTDP1 cells, no CPT, ATP luminescence, 48 h; Potency, µM (doses to about 46.2 µM), for inactives: at the top dose activity change, negative = growth inhibition, usual class: inhibitors; 420,000 tested, 15% active; note: potency is the fitted concentration of half-maximal effect; % is set by controls: 0 for no effect and ±100 for the full control effect; nearly all actives have a fitted effect of over 55% in size
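Chicken DT40 Tdp1-/- cells stably complemented with human TDP1 were seeded at 400 cells/well with DMSO in place of 20 nM camptothecin. After compound pinning, cells grew at least 48 hr at 37 °C; viability read by CellTiter-Glo luminescence.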
An asterisk follows results filed as active; ? = inconclusive; · = not tested or not shown; [ ] = dose if it differs, or a comment. Shown are actives, neighbours in structure and some others; about 18% of the full set was active somewhere. Unless noted, calls come from the whole dose curve; as a rule, active = well fitted curve in the direction sought with a large enough effect; inconclusive = small, poorly fitted or top-dose-only effect, or another doubt; inactive = no such curve, though single readings can be large; an effect the other way counts as inactive or inconclusive.

SMILES	TDP1 inh	HepG2 viability	TGFb inhibitor	TDP1 cell CPT	IL1B secr inh	TDP1 cell noCPT
Nc1ccc(Cc2ccc(N)c(O)c2)cc1O	-1%	-16%	0%	23µM*	6	?
CC(=O)NCCNC(=O)c1ccc(-n2c(C)ccc2C)cc1	0%	-26%	-11%	-16%	-76*	-29%
COc1ccccc1Oc1ccc(S(=O)(=O)N2CCOCC2)cc1S(=O)(=O)N1CCOCC1	0%[56.1 µM]	-45%	6%	8%	-17	-21%
C/C(=N\NC(=O)C1(C)CC1(Br)Br)c1cccc(NC(=O)C(C)(C)C)c1 (configuration not stated)	0%	0%	-2%	-9%	4	?
COc1ccc(C2N=C(N)N=C(N)N2c2ccc(C)cc2)cc1 (configuration not stated)	4%	-3%	-2%	6.5µM*	?	?
CS(=O)(=O)N(CC(=O)Nc1ccccc1C(=O)NCc1ccco1)c1ccccc1F	-3%	-14%	-1%	3%	10	-28%
CCOC(=O)C1(Cc2ccc(OC)cc2)CCN(S(C)(=O)=O)CC1	0%	-3%	4%	-12%	19	-6%
O=C(Nc1ccc(CN2CCCCC2)cc1)c1cc(Br)ccc1Cl	0%	-23%	0%	-17%	?	-18%
CCCOc1ccc(F)cc1-c1cc(C(=O)NCc2ccccc2)[nH]n1	·	-17%	2%	?	?	?
COc1ccc(CN(C)C(=O)c2ccccc2Sc2ccccc2C#N)c(OC)c1	2%	2%	-2%	23µM*	?	23µM*
Cc1c(Cl)cccc1NC(=O)C(=O)NCC(c1cccnc1)N1CCN(c2ccccc2)CC1 (configuration not stated)	4%	-14%	?	16µM*	·	21µM*
CN1CCN(C(=O)C2CC(=O)N(c3ccc(F)c(Cl)c3)C2)CC1 (configuration not stated)	0%	-3%	11%	8%	2	-5%
CCCCn1c2ccc(F)cc2c2nnc(SCCN3CCOCC3)nc21	·	4%	2%	?	-22	29µM*
COc1ccccc1-c1noc(-c2ccc(N3CCN(c4ccccc4)CC3)c([N+](=O)[O-])c2)n1	9%	-9%	-8%	23µM*	·	13µM*
N#Cc1cccnc1N1CCN(C(C(=O)NC2CCCC2)c2ccco2)CC1 (configuration not stated)	·	·	·	-6%	-10	?
Cc1nc(NC(C)c2ccccc2)c2c3c(sc2n1)CCC3 (configuration not stated)	1%	-39%	?	16µM*	-1	16µM*
CN(C)CCCN(C(=O)c1ccc(C(=O)c2ccccc2)cc1)c1nc2ccc(F)cc2s1	6%	-79%	?	?	-27	?
O=C(CN1CCN(S(=O)(=O)c2ccc(Cl)cc2)CC1)NCC1(N2CCOCC2)CCCCC1	1%	-23%	-21%	?	-4	-24%
CCC(=O)NC(c1ccc(N(C)C)cc1)c1c(O)ccc2ccccc12 (configuration not stated)	8%	-6%	-10%	-26%	-1	?
CCc1ccc(NC(=O)Cn2c(=O)n(CCCC(=O)NCc3ccccc3Cl)c(=O)c3ccccc32)cc1	4%	-6%	?	-10%	·	-26%
CN(Cc1ccc(F)cc1)C(=O)c1cc(COc2ccc(-n3cncn3)cc2)on1	3%	-10%	?	23µM*	-9	16µM*
CCOc1cc(C(=O)N2CCC(CC3CC(c4cccc(Br)c4)=NO3)(C(=O)NCC3CCCCC3)CC2)cc(OCC)c1OCC (configuration not stated)	·	12%	?	?	?	21µM*
Cc1noc(C)c1COc1ccc(C(=O)NNC(=O)c2ccccc2O)cc1	4%[0.505 µM]	-15%	-4%	?	88	16µM*
COCCCNC(=O)c1oc2c(c1C)-c1nn(Cc3cccc(Cl)c3)cc1CC2	1%	-42%	-11%	21µM*	·	18µM*
CCOc1ccc(NC(=O)Cn2ccn3nc(-c4ccc(OC)c(OC)c4)cc3c2=O)cc1	1%	-15%	-1%	-19%	·	1%
SMILES	TDP1 inh	HepG2 viability	TGFb inhibitor	TDP1 cell CPT	IL1B secr inh	TDP1 cell noCPT
CCOC(=O)c1sc(NC(=O)c2ccoc2C)c(C(N)=O)c1C	2%	-3%	10%	26µM*	-5	16µM*
COc1ccc(C2=NN(C(=O)c3ccccc3)C(c3ccccc3)C2)c(O)c1 (configuration not stated)	·	5%	7%	?	-2	18µM*
CCC(CC)C(=O)N(C)c1c(C)nc2c(OCc3cccc(Cl)c3)cccn12	·	-18%	-10%	21µM*	19	12µM*
CSCC[C@H](NC(=O)CNC(=O)CNC(=O)[C@H](CO)NC(=O)[C@H](CCCNC(=N)N)NC(=O)[C@H](CO)NC(=O)[C@H](CC(C)C)NC(=O)[C@H](CC(C)C)NC(=O)CNC(=O)[C@H](C)NC(=O)[C@H](CC(C)C)NC(=O)[C@H](CCCNC(=N)N)NC(=O)[C@H](Cc1cnc[nH]1)NC(=O)[C@@H](NC(=O)[C@@H](N)C(C)C)[C@@H](C)O)C(=O)N[C@H](C(=O)N[C@@H](CCCCN)C(=O)N[C@@H](CO)C(=O)N[C@@H](CC(N)=O)C(=O)N[C@@H](Cc1ccccc1)C(=O)N[C@H](C(=O)N1CCC[C@H]1C(=O)N[C@H](C(=O)N[C@@H](CC(N)=O)C(=O)N[C@H](C(=O)NCC(=O)N[C@@H](CO)C(=O)N[C@@H](CCCCN)C(=O)N[C@@H](C)C(=O)N[C@@H](Cc1ccccc1)C(N)=O)C(C)C)[C@@H](C)O)C(C)C)C(C)C	11%	·	·	·	·	·
CCOC(=O)C(=O)c1csc(NC(=O)COc2ccc(N(C)S(=O)(=O)c3ccc(F)cc3)cc2)n1	4%	-2%	-12%	-9%	8	-3%
Cc1ccc2c(Cl)cc(Cl)c(OCC(=O)NC(C)(C)C)c2n1	2%	-24%	?	?	11	23µM*
O=C(Nc1ccccc1)c1ccc(Cn2cc(C(F)(F)F)ccc2=O)cc1	0%	0%	-1%	-10%	5	-2%
Cc1nc(N)nc(Nc2ccc(C#N)cc2)c1Br	7%	-7%	-3%	?	-5	?
O=C(Nc1cccc(NC(=O)c2ccco2)c1)c1ccccc1	·	-8%	10%	-20%	-12	-16%
Cc1cc(C)cc(NS(=O)(=O)c2ccc3[nH]cc(C(=O)NCCc4ccccc4)c(=O)c3c2)c1	5%	-23%	-26%	?	·	16µM*
Cc1nc(-c2cccnc2)sc1C(=O)Nc1ccc(C(F)(F)F)cc1	4%	-28%	0%	?	-24	?
